Source: PubChem
Shown are actives, neighbours in structure and some others; about 5% of the full set was active somewhere.
SENP6 block – SENP6 protease inhibitors, primary screen, biochemical, luminescence, uHTS; AID 2599, 2010; 330,000 compounds, 1.8% hits; Recombinant SENP6 catalytic domain, aminoluciferin luminescence; inhibition, % at 10 µM; Sentrin-specific protease 6 (Homo sapiens), Q9GZR1;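 active = inhibition above about 50% at the single tested dose, limit read from the data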;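 also: plate controls were DMSO wells with enzyme for no effect and DMSO wells lacking enzyme for full effect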
SENP8 block-1 – SENP8 protease inhibitors, primary screen, biochemical, luminescence | purified SENP8, Z-RLRGG-aminoluciferin cleavage | inhibition, % at 10 µM | 330,000 compounds, 1.2% hits; in the data active = inhibition above about 50%
SENP8 block-2 – human SENP8 protease inhibitors, primary screen, biochemical, fluorescence, Nedd8 protein substrate, uHTS. Sentrin-specific protease 8 (Homo sapiens), Q96LD8. recombinant SENP8. inhibition, % at 20 µM. 360,000 compounds, 0.64% hits; in the data active = inhibition mostly above about 40%, no sharp cut-off; inactive = mostly below about 27%
AHR activator – AHR activators, primary screen, cell-based, luminescence, luciferase reporter, human; 320,000 compounds, 2.5% hits; activation, % at 5 µM; AHR-responsive luciferase reporter cells; Aryl hydrocarbon receptor (Homo sapiens), P35869; in the data active = activation above about 47%;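 also: 0% = vehicle wells and 100% = reference agonist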
Target sequence (P35869 whole entry, looked up): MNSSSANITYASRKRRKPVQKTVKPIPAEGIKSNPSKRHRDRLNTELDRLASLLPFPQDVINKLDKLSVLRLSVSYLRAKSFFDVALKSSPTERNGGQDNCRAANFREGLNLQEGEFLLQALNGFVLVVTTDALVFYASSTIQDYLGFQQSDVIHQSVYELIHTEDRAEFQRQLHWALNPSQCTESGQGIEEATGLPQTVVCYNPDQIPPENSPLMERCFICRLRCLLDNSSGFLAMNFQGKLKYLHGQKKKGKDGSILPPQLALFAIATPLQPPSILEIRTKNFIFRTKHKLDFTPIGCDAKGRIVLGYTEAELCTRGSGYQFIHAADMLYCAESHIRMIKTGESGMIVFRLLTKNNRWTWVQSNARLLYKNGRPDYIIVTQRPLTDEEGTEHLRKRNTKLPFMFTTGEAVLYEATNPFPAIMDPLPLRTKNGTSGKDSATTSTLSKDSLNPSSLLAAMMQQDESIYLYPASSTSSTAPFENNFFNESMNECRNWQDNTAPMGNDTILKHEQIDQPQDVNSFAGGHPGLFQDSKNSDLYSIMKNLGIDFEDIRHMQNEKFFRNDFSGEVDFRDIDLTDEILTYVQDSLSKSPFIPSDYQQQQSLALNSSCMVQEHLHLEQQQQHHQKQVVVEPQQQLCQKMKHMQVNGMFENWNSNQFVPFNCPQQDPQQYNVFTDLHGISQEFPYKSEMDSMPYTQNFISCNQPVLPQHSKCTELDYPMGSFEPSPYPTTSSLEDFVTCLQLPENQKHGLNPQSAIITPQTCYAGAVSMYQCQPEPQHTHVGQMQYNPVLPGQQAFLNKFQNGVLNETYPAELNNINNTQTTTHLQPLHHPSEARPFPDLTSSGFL
EBI2 antag – EBI2 receptor antagonists, beta-arrestin recruitment, primary screen, cell-based, luminescence, 7a,25-OHC stimulation, uHTS | 7a,25-OHC stimulated | inhibition, % at 5 µM | 360,000 compounds, 0.81% hits | AID 651636, 2012; in the data active = inhibition above about 38%;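 also: enzyme fragment complementation signal reports receptor beta-arrestin coupling in cells; 0% = agonist plus DMSO wells and 100% = wells without agonist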
SENP7 inh – SENP7 protease inhibitors, primary screen, biochemical, luminescence, uHTS | Sentrin-specific protease 7 (Homo sapiens), Q9BQF6 | recombinant SENP7, Z-RLRGG-aminoluciferin luminescence, 40 min | inhibition, % at 5 µM | 330,000 compounds, 1.5% hits | AID 434973, 2010;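 active = inhibition above about 50% at the single test dose, limit read from the data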;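 also: plate controls were DMSO with enzyme for no effect and no enzyme buffer wells for full effect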
Numbers without * were called inactive; . = no result shown.

SMILES	SENP6 block	SENP8 block-1	SENP8 block-2	AHR activator	EBI2 antag	SENP7 inh
CC(=O)N1CC(C)Oc2ccc(S(=O)(=O)NC(CC(=O)O)c3ccc(C)cc3C)cc21 (stereo unspecified)	-1.1	0.9	5.5	1.4	3.7	2.4
O=C(CSc1n[nH]c(-c2cccs2)n1)NCc1ccc2c(c1)OCO2	-0.7	7.3	12.3	57.9*	-0.8	2.7
COc1ccc(NC(=S)NNC(=O)c2cccnc2)cc1OC	-2.0	-1.4	12.7	3.1	-8.2	5.1
CC(CC(=O)Nc1ccc(S(=O)(=O)N2CCOCC2)cc1)c1ccccc1 (stereo unspecified)	-4.7	2.9	15.3	1.1	-6.3	6.7
NNC(=O)c1cc2c(s1)-c1cc(Cl)ccc1SC2	-11.1	-13.9	-444.7	64.3*	-0.7	5.1
COc1cc(CCNC2=CC(=O)c3ncccc3C2=O)ccc1O	.	.	96.8*	.	-41.9	.
Cc1cccnc1NC(=O)C(C)N1C(=O)c2ccccc2C1=O (stereo unspecified)	-2.2	-0.5	12.7	65.7*	4.4	-3.4
O=c1c2ccccc2nc(/C=C/c2ccccc2)n1CCc1ccccc1	-16.2	-1.6	13.0	9.0	-3.1	-4.1
CCOCCc1nnc(NC(=O)c2cccs2)s1	2.1	-6.3	14.8	74.0*	5.6	3.5
COc1ccc(OC)c(/C=N/Nc2nncn2/N=C/c2cc(OC)ccc2OC)c1	-17.5	-16.1	-195.3	51.1*	-8.3	-3.8
Fc1cc(Cl)cc2ccc(-c3ccccc3)nc12	.	.	-1.2	.	3.6	.
COc1ccccc1CNCC(=O)Nc1ccc(N2CCOCC2)cc1	-6.4	-4.2	29.1	6.6	9.9	10.2
O=C(c1ccc(-c2ccccc2)cc1)N1CCN(c2ccccc2)CC1	0.1	-5.7	7.5	1.2	17.6	-0.8
Brc1ccc(Nc2nc(-c3cccnc3)cs2)cc1	-3.7	-10.6	2.0	40.8	28.1	8.3
CC(=O)NCCNc1nc(NCC2CC2)nc2cc(-c3ccccc3)sc12	.	.	-200.9	.	19.2	.
C(=N/n1c2ccccc2c2ccccc21)/c1ccco1	-7.8	3.6	22.9	51.0*	-3.2	-1.4
Cc1cccc(/C=N\NC(=O)c2csnn2)c1	6.2	2.9	11.0	70.4*	-5.5	24.3
O=C(Nc1ccccc1F)c1cc(-c2ccco2)nc2ccccc12	-32.6	1.1	-438.6	59.5*	1.6	-9.7
COc1cc2c(cc1OC)C(c1ccc(-c3ccc(Cl)c(Cl)c3)o1)=NCC2	1.1	-0.8	-74.9	63.3*	65.5*	19.0
COc1cc2c(cc1OC)C(c1ccc(Cl)cc1)=NCC2	4.1	2.3	1.2	2.5	6.0	0.7
CCONc1ncnc2nonc12	-13.1	-6.5	0.3	-0.6	-1.1	1.6
COCC(=O)Nc1c(C(=O)Nc2ccc3c(c2)OCCO3)oc2ccccc12	4.0	3.1	-29.3	55.3*	-1.5	-1.5
COc1ccc(Nc2nc(OC)nc(N3CCOCC3)n2)cc1	-21.5	0.7	9.9	51.3*	-1.4	-1.3
COc1ccc(CN(C)C(=O)c2ccc(Cl)c(S(=O)(=O)NCc3cccnc3)c2)cc1F	8.2	0.7	13.2	-0.3	1.0	5.7
COCCNc1nc(Oc2cccc(NC(C)=O)c2)c2sc(-c3ccccc3)cc2n1	.	.	-264.8	.	22.9	.
SMILES	SENP6 block	SENP8 block-1	SENP8 block-2	AHR activator	EBI2 antag	SENP7 inh
O=C(CNc1ccccc1)N/N=C/c1c[nH]c2ccccc12	1.2	9.4	5.5	50.4*	-11.2	7.7
Cc1ccc(NC(=O)c2cc3ccccc3o2)cc1Cl	48.8	25.8	10.2	.	9.1	36.7
COc1ccccc1NC(=O)c1cnc(Nc2ccccc2OC)c2ccccc12	2.5	-2.5	-166.0	73.2*	5.1	7.2
Cc1cc(C(=O)Nc2ccc(F)cc2)c2ccccc2n1	1.6	-0.8	21.5	56.2*	-6.0	-2.3
COc1ccc(-c2nc(-c3ccc(Br)cc3)no2)c(OC)c1	-6.5	-4.5	4.2	95.2*	24.8	47.6
COc1cc2c(cc1OC)C(C)=NCC2	-5.7	-0.2	-5.8	-0.8	-5.4	4.2
CCN1CCN(CC(O)COc2cccc(OC)c2)CC1 (stereo unspecified)	2.8	-8.3	14.8	4.2	-11.7	3.4
CCOC(=O)c1nnn(-c2nonc2N)c1CSc1nnc(N)s1	-3.2	5.7	15.7	2.0	-1.6	-4.0
O=C(Nc1ccc2c(c1)CN(Cc1ccc(CO)o1)CC2)c1ccc(C(F)(F)F)cc1	-2.1	3.0	-3.4	54.8*	-0.2	3.4
Cc1ccc(C(C)C)cc1OCCCCN1CCCC1	1.5	0.8	23.2	1.6	0.0	3.2
OCC[C@@H]1C[C@H](O)[C@@H](O)[C@]2(OCc3ccc4ccccc4c32)O1	.	.	7.7	.	1.1	.
CC(C(=O)Nc1ccc(O)cc1C(=O)O)N1C(=O)/C(=C\c2cccs2)SC1=S (stereo unspecified)	34.4	17.9	61.5*	2.8	4.5	0.6
CC1(C)CC(=O)C=C(c2n[nH]nc2C2=CCCCC2)C1	.	.	-4.3	.	-5.7	.
CC(=O)c1ccc(OCC(=O)NC2CCCN(Cc3ccccc3F)C2)cc1 (stereo unspecified)	-6.6	4.7	-1.6	.	-3.0	-3.2
NCC(c1ccccc1Cl)c1c[nH]c2ccccc12 (stereo unspecified)	2.4	-3.7	12.1	57.1*	-13.2	-21.8
Cn1c(=N)n(CC(=O)c2ccc(Br)s2)c2ccccc21	10.0	3.6	-61.6	71.2*	5.3	1.4
O=C(Nc1ccc(Cl)c(-c2nc3ccccc3[nH]2)c1)c1cccnc1	-18.7	-11.0	1.3	51.8*	0.0	4.8
CCn1ccnc1CN1CCN(CCC(C)C)C(CCO)C1 (stereo unspecified)	-8.2	-9.6	13.8	13.6	-2.5	0.5
COC1Cc2ccccc2N(C(N)=O)c2ccccc21 (stereo unspecified)	0.8	6.8	14.2	47.5*	-11.6	-2.0
CCn1cc(-c2ccccc2)c(C(=O)O)c1-c1ccc(OC)cc1	-4.9	-4.6	2.3	58.0*	-11.3	-0.6
COc1ccc(C(=O)Nc2ccc3[nH]ncc3c2)cc1OC	-1.9	-13.5	8.3	47.6*	5.9	-6.7
N=C1/C(=C/c2cccn2CCOc2ccccc2)C(=O)N=C2SC=C(c3ccccc3)N12	14.1	1.5	-6.6	22.5	41.0*	8.1
CC(=O)c1nn(-c2ccccc2)cc1C(=O)c1ccc(C)cc1	-7.1	-9.6	25.4	-0.8	56.3*	11.2
COc1cccc2c1C(=O)c1c(O)c3c(c(O)c1C2=O)C[C@@](O)(C(=O)CO)C[C@@H]3OC1CC(N)C(O)C(C)O1 (stereo partly specified)	.	.	94.0*	.	-24.3	.
CC(=O)c1ccc(NC(=O)C[n+]2cccc(C)c2)cc1	3.3	2.1	13.2	9.4	-9.9	-1.9
